Source: PubChem BioAssay (NCI)
Where “and” joins values, the source holds several entries; their conditions need not be identical. Equal entries are not always repeated. This is part of a sample that, as a whole, favours compounds with a hit. Of some 83,000 tested, about 20% had one in any assay.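 Values shown are percent growth following 48 h exposure of cells in 96-well plates to a single concentration of compound; below 10 was considered active.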 Calls of active or inactive are those of the source.

Experiments:
Assay in all cases: NCI-60 one-dose screen, 48 h (100 = growth as untreated, 0 = no growth, -100 = all killed)
Conditions in all cases: 10 µM unless noted
[1] = tested on: NCI-H23 lung
[2] = tested on: NCI-H226 lung
[3] = tested on: NCI-H322M lung
[4] = tested on: HOP-62 NSCLC
[5] = tested on: NCI-H460 lung
[6] = tested on: HOP-92 NSCLC
[7] = tested on: NCI-H522 lung
[8] = tested on: A549/ATCC NSCLC
[9] = tested on: 786-0 renal
[10] = tested on: COLO 205 colon

| Structure (SMILES) | growth [1] | growth [2] | growth [3] | growth [4] | growth [5] | growth [6] | growth [7] | growth [8] | growth [9] | growth [10] |
| --- | --- | --- | --- | --- | --- | --- | --- | --- | --- | --- |
| CC(NC(=O)CCl)c1ccccc1 (centres undefined) | 99.9% (inactive) | 96.3% (inactive) | 106% (inactive) | 107% (inactive) | 99.7% (inactive) | 89% (inactive) | 98% (inactive) | 104% (inactive) | 104% (inactive) | 104% (inactive) |
| O=[N+]([O-])c1ccc(N2CCN=N2)cc1 | 99.6% (inactive) | 96% (inactive) | 88% (inactive) | 82.9% (inactive) | 98.9% (inactive) | 89% (inactive) | 78.8% (inactive) |  | 84.8% (inactive) | 92.7% (inactive) |
| NNC(=O)Nc1ccccc1 | 100% (inactive) | 95.2% (inactive) | 96.1% (inactive) | 103% (inactive) | 104% (inactive) | 90.8% (inactive) | 107% (inactive) | 113% (inactive) | 99.8% (inactive) | 99.1% (inactive) |
| C(=N\OCCc1ccccc1)/c1ccccn1 | 109% (inactive) | 121% (inactive) and 108% (inactive) | 138% (inactive) and 105% (inactive) | 127% (inactive) | 103% (inactive) and 111% (inactive) | 103% (inactive) | 112% (inactive) and 102% (inactive) |  | 96.7% (inactive) and 97.1% (inactive) | 135% (inactive) and 115% (inactive) |
| COc1ccc(CCN=Cc2ccc(Cl)cc2)cc1OC | 100% (inactive) | 112% (inactive) | 106% (inactive) | 107% (inactive) | 113% (inactive) | 89.6% (inactive) | 94.8% (inactive) | 108% (inactive) | 108% (inactive) | 108% (inactive) |
| Cc1cc2nc3ccc(=[N+](C)C)cc-3sc2cc1N | 21.7% (inactive) | 43.3% (inactive) and 58.9% (inactive) | 22.6% (inactive) and 38.3% (inactive) | 0.425% (active) and 42.7% (inactive) | 6.67% (active) and 7.84% (active) | 43.1% (inactive) and 8.68% (active) | -55.4% (active) and 13% (inactive) | 6.81% (active) and 7.05% (active) | 39.4% (inactive) and 35.9% (inactive) | -68.6% (active) and -23.5% (active) |
| CCCCNC(=O)c1ccccc1C | 90.4% (inactive) | 94.4% (inactive) | 89.4% (inactive) | 91.1% (inactive) | 105% (inactive) | 96.3% (inactive) | 93.2% (inactive) | 100% (inactive) | 92.9% (inactive) | 98.3% (inactive) |
| CCOP(=O)(OCC)/C(C#N)=C/c1c(C)[nH]c2ccccc12 | 103% (inactive) | 84% (inactive) | 107% (inactive) | 89.1% (inactive) | 101% (inactive) | 84% (inactive) | 87.1% (inactive) |  | 106% (inactive) | 107% (inactive) |
| OCCS | 93.7% (inactive) | 98.8% (inactive) | 101% (inactive) | 97.3% (inactive) | 106% (inactive) | 95.2% (inactive) | 102% (inactive) |  | 94.2% (inactive) | 107% (inactive) |
| O=C(O)c1c2c(nc3ccccc13)Cc1ccccc1-2 | 96.7% (inactive) and 95.7% (inactive) | 115% (inactive) and 95% (inactive) | 119% (inactive) and 87.4% (inactive) | 118% (inactive) and 88.9% (inactive) | 105% (inactive) and 102% (inactive) | 92.3% (inactive) and 96.5% (inactive) | 113% (inactive) and 104% (inactive) | 97.9% (inactive) and 107% (inactive) | 108% (inactive) and 101% (inactive) | 109% (inactive) and 107% (inactive) |
| CCOP(C)(=O)/C(Cc1ccc(OC)c(OC)c1)=N\O (centres undefined) | 97.1% (inactive) | 96% (inactive) | 90.5% (inactive) | 98.7% (inactive) | 105% (inactive) | 100% (inactive) | 102% (inactive) |  | 103% (inactive) | 112% (inactive) |
| Cc1nc(Nc2ccc(Cl)cc2)c2cnn(-c3ccccc3)c2n1 | 97.3% (inactive) | 96.6% (inactive) | 104% (inactive) | 108% (inactive) | 103% (inactive) | 95.4% (inactive) |  | 110% (inactive) | 103% (inactive) | 102% (inactive) |
